Screening data as filed in PubChem BioAssay.
AHR activator = activators of human aryl hydrocarbon receptor | P35869 | AHR-responsive luciferase reporter cells, luminescence | activation, % at 5 µM | 2.5% of 320,000 active; in the data active = activation above about 47%
Target sequence (P35869 whole entry, looked up): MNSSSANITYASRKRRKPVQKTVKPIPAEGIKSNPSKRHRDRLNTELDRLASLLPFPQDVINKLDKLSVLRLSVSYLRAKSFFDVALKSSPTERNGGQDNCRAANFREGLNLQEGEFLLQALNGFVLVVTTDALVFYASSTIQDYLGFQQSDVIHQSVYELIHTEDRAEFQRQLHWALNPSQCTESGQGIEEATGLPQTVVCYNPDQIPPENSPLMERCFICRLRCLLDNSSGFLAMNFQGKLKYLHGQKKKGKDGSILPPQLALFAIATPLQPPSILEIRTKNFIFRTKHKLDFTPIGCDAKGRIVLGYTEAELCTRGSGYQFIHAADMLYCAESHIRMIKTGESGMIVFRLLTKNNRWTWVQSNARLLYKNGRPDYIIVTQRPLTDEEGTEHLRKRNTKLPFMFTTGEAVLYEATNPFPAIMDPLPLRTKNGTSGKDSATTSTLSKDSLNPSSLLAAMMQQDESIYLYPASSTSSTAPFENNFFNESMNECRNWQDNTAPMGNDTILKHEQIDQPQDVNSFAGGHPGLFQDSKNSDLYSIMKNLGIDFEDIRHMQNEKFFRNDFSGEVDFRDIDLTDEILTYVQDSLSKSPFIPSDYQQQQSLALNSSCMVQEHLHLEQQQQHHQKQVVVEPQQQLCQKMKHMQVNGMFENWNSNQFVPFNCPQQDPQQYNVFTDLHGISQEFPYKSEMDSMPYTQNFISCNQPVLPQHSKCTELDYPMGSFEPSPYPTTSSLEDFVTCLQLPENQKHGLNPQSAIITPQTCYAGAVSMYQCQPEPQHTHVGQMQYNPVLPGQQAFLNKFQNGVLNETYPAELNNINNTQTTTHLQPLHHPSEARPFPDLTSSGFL
DAX1 inh-1 = blocks DAX1 repression of SF-1 activated StAR promoter | inhibition, % at 6.8 µM | HEK293T StAR-luciferase reporter, SF-1/DAX-1 repression relief | 1.1% of 370,000 active;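 active = inhibition above the mean over all tested compounds plus 3 SD, cut at about 3.6% in these data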;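 also: higher inhibition means more luminescence from relief of DAX-1 repression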
DAX1 inh-2 = NR0B1 (DAX1) inhibition; 0.99% of 340,000 active; HEK293 Gal4-DAX1 luciferase reporter, luminescence; inhibition, % at 6.75 µM; AID 504766; P51843;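 active = inhibition above the mean over all tested compounds plus 3 SD, cut at about 4.2% in these data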;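 also: inhibition shows as a rise in luminescence from relieved DAX1 repression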
hcDAF-12 act = H. contortus DAF-12 activation, primary screen; 1.4% of 370,000 active; AID 652067; activation, % at 6.8 µM; HEK293 hcDAF-12 lit1-tk-luc reporter, luminescence; 0% DMSO, 100% Δ7-dafachronic acid;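 active = activation above the mean of all tested compounds plus 3 SD, cut at about 5.5% in these data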
hgDAF12 agonist = agonists of H. glycines DAF-12 nuclear receptor | 1.8% of 370,000 active | activation, % at 6.8 µM | HEK293 GAL4-hgDAF12 UAS-luciferase reporter, agonist luminescence; normalized to butyrate control;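 active = activation above a cutoff set at the mean of all screened compounds plus 3 SD, cut at about 10% in these data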
ssDAF12 agonist = activators of S. stercoralis DAF-12 nuclear receptor. HEK293 ssDAF-12/GRIP1 lit1-tk-luc reporter, luminescence; % of 3 µM dafachronic acid response. activation, % at 6.8 µM. 1% of 370,000 active. AID 652126;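 active = activation above the mean over all tested compounds plus 3 SD, cut at about 0.9% in these data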
Numbers stand for hits; 0 = inactive; - = not tested or not shown. Shown are actives, neighbours in structure and some others; about 5.7% of the full set was active somewhere.

SMILES	AHR activator	DAX1 inh-1	DAX1 inh-2	hcDAF-12 act	hgDAF12 agonist	ssDAF12 agonist
Oc1ccc(-c2cccc(-c3ccc(O)cc3)n2)cc1	0	0	0	0	0	0
COC(=O)c1cc(=O)n(Cc2ccc(F)cc2)c(=NCc2ccc(F)cc2)s1	0	0	0	0	0	1.4
Nc1ccc2cn[nH]c2c1	49	0	0	0	0	0
COc1ccc(CN2CCC(Cc3ccccc3)CC2)c(C)c1C	-	0	4.3	0	0	0
CC1(C(=O)O)CCCN(C(=O)c2ccc3c(c2)C(C)(C)CCC3(C)C)C1 (stereo not drawn)	-	0	-	0	0	0
CC(NC(=O)c1ccc2ccccc2n1)c1ccccc1 (stereo not drawn)	0	0	5.4	0	0	0
O=C(Nc1cccc(-c2cn3c(n2)SCC3)c1)c1ccc2c(c1)OCO2	50	0	0	0	0	0
CC(O)[C@H]1CNCCN1CCc1cccc(F)c1 (stereo partly drawn)	0	0	0	0	0	0
COc1cc2cnc(-c3ccsc3)cc2cc1OC	49	0	0	0	0	0
CC(=O)Nc1ccc(NC(=O)c2oc3cc(C)c(C)cc3c2C)cc1	0	0	0	0	0	0
CS(=O)(=O)N(CC(=O)Nc1ccc(Br)cc1F)C1CCCCC1	55	0	0	0	0	0
Nn1c(SCC(=O)NCCC2=CCCCC2)nnc1C(F)(F)F	49.5	-	0	-	-	-
COc1ccc(C(=O)Nc2ccc3ccccc3n2)c(OC)c1OC	0	0	0	0	0	0
Nc1c(C(=O)Nc2cccc(C(=O)O)c2)sc2nc3c(cc12)CCCC3	0	0	0	0	11.1	0
CCOC(=O)C1=C(C)C(c2ccccc2O)NC(=O)N1 (stereo not drawn)	0	0	6.0	0	0	0
CC1(c2cccc3ccccc23)OC(=O)c2ccccc21 (stereo not drawn)	-	0	0	0	0	0
Nn1c(Nc2ccccc2)nc2ccccc21	0	0	4.4	0	0	0
COc1ccccc1NC(=O)CSc1ccc2nnc(-c3cccnc3)n2n1	79	0	0	0	0	0
O=C(CCc1c[nH]c2ccccc12)Nc1ccc(Nc2cccnc2)cc1	-	0	-	0	0	0
COc1ccc2sc(-c3ccccc3OC)c(-c3ccc(SC)cc3)c2c1	-	3.8	-	0	0	0
Cn1cncc1C#Cc1ccc2cc(C3(O)CCCCC3)oc(=O)c2c1	0	0	0	0	0	0
O=C(c1ccccn1)C1CCCN(Cc2nc(Cc3cccc(F)c3)no2)C1 (stereo not drawn)	0	0	4.4	0	0	0
CCOc1cc(-c2nnc(-c3ccco3)o2)cc(OCC)c1OCC	0	0	0	0	0	0
CSc1ccc(/C=N/NC(=O)c2ccc(O)cc2)cc1	0	0	0	0	12	0
Cc1c(Cl)cnc(NC(=O)COC(=O)c2cc3c(s2)CCC(C)C3)c1Cl (stereo not drawn)	0	0	0	0	0	1.4
SMILES	AHR activator	DAX1 inh-1	DAX1 inh-2	hcDAF-12 act	hgDAF12 agonist	ssDAF12 agonist
COc1ccccc1/C=C/C(=O)OCC(=O)NCc1ccc2c(c1)OCO2	0	0	0	0	0	0
CC1(C)CCC(=O)N2CC[C@H]3c4cc5ccccc5nc4C[C@@H]1[C@H]32	-	0	0	0	0	0
O=[N+]([O-])c1cccnc1N1CCCCC1	0	0	0	0	0	0
COc1cc(C(=O)Nc2cccc3cccnc23)cc(OC)c1OC	0	0	0	0	0	0
O=C(N/N=C1\CCS(=O)(=O)c2ccc(F)cc21)c1ccc(O)cc1	0	0	0	0	0	0
c1ccc(-c2nc(-c3ccccn3)nc(-c3ccccn3)n2)nc1	0	0	0	0	0	0
NN=C1c2ccccc2C(=O)C1C(=O)C(c1ccccc1)c1ccccc1 (stereo not drawn)	-	0	0	0	0	0
NC(=O)C1CCN(c2nc(-c3ccccc3Br)cs2)CC1	65	0	-	0	0	0
Cn1c(=O)c(C(=O)Nc2ccccc2S(N)(=O)=O)c(O)c2ccccc21	0	0	0	0	0	0
Cn1ncc([N+](=O)[O-])c1C(=O)Nc1ccc(Cl)cc1	72	0	0	0	0	0
Cc1cc(C(=O)NN=C(Cc2ccccc2)Cc2ccccc2)c(C)o1	58	0	0	0	0	0
S=C(NCCNC(=S)Nc1ccccc1Cl)Nc1ccccc1Cl	0	0	0	0	0	0
Cc1ccc(S(=O)(=O)NC2=C(N3CCN(Cc4ccccc4)CC3)C(=O)c3ccccc3C2=O)cc1	0	0	5.3	0	0	0
CC1=C(C(=O)N(C)C)CC(CC(=O)NC2CCCC2)C(=O)N1CCC1=CCCCC1 (stereo not drawn)	-	0	0	0	12	0
O=C(O)C1(Nc2ccc([N+](=O)[O-])cc2[N+](=O)[O-])CCCC1	-	0	0	0	0	0
O=C(Nc1ccc(C(F)(F)F)cc1)c1ccc2ncsc2c1	0	0	0	0	0	0
Cc1ccc(NC(=S)N(CCN(C)C)Cc2cc3cccc(C)c3[nH]c2=O)cc1	0	0	0	0	0	1.7
CCc1nnc(SCC(=O)N2CCCC(N3CCN(c4ccccc4C)CC3)C2)o1 (stereo not drawn)	0	0	0	0	0	0
Cc1ccc(Cc2c(-c3ccccc3)nc3cc(C)ccn23)cc1	-	0	0	0	11	1.3
COc1ccc(F)cc1C(=O)C1CCCN(Cc2cccn2-c2cccnc2)C1 (stereo not drawn)	52.2	0	0	0	0	0
CCN(CC)c1ccc(/C=C(\C#N)c2ccccn2)cc1	0	-	0	-	-	-
O=C(Nc1ccc(NC(=O)c2ccccc2O)cc1)Nc1ccc(F)cc1F	0	0	0	0	0	1.6
COC(=O)C(Cc1c[nH]c2ccccc12)NC(=O)c1cncc(Br)c1 (stereo not drawn)	0	0	0	0	0	0
Cc1[nH]c2ccccc2c1-c1csc(NC(=O)CSCC(=O)O)n1	0	0	0	0	0	0
O=C(O/N=C1/CCCc2occc21)c1ccc(Cl)cc1Cl	0	0	6.8	0	0	0
SMILES	AHR activator	DAX1 inh-1	DAX1 inh-2	hcDAF-12 act	hgDAF12 agonist	ssDAF12 agonist
CN(C)c1ccc(-c2csc(C(O)(c3ccccc3)C(F)(F)F)n2)cc1 (stereo not drawn)	-	0	-	0	0	0
COC(=O)Nc1ccc(C)c(NC(=O)OC)c1	0	0	0	6.4	0	0
Cc1ccccc1-c1cn(-c2ccccc2)c(=S)[nH]1	0	0	0	0	0	0
O=C(CCN1CCc2ccccc2C1)Nc1ccc(F)c(F)c1	0	0	0	0	0	0
Cc1ccccc1N1CCN(C2CCCN(C(=O)CCc3c(C)noc3C)C2)CC1 (stereo not drawn)	0	0	0	0	0	0
Cc1cccc(N/N=C2/COC(C)(C)CC2=O)c1	0	0	0	0	13.1	0
